28 compounds from PubChem BioAssay can be followed below.

Assay [1] deals with 6-phosphogluconate dehydrogenase, decarboxylating (Homo sapiens) (UniProt P52209). The experiment in a line: inhibition of human phosphogluconate dehydrogenase – biochemical, recombinant enzyme, NADPH absorbance, primary screen (AID 1159550;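 active means at least 20% inhibition of 6-phosphogluconate dehydrogenase activity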). Particulars: recombinant 6PGD, NADPH absorbance 341 nm; at 10 µM; stronger effect = higher value.
Assay [2] in a line: EMT-state selective cytotoxicity in co-culture – imaging, PC-3E GFP, TEM4-18 mCherry, primary screen (AID 1345086;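 active means compounds killing one labelled cell type while sparing the other, by normalised counts and ratio limits, not self-fluorescent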;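 on all read-outs here: cells exposed to compound for 72 h before imaging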;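 on red/green cell ratio (normalised): normalised mesenchymal count divided by normalised epithelial count so high means epithelial killing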). The following applies: PC-3E GFP / TEM4-18 mCherry co-culture, imaging cell counts, at 1 µM; for red/green cell ratio (normalised): actives lie on both sides, counts scaled to control wells, 1 = unselective.
Assay [3] concerns the target Mitogen-activated protein kinase 7 (Homo sapiens) (UniProt Q13164). The experiment in a line: Gal4-ERK5 driven luciferase induction – cell-based, HTS, primary screen (AID 1508626).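 Further: luciferase driven by Gal4-ERK5 fusion binding five Gal4 sites before minimal TATA.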 Particulars: HeLa Gal4-ERK5 transactivation, 18 h, at 5 µM, stronger effect = higher value.
Assay [4] deals with ATP-dependent translocase ABCB1 (Homo sapiens) (UniProt P08183). Briefly: P-glycoprotein substrate transport blockade – cell-based (AID 377; in the data active means fluorescence slope change above about 50%). The following applies: MDR1-expressing cells, fluorescent substrate accumulation slope; stronger effect = higher value; concentration not given here.
The nature of assay [5]: rescue of PC12 cells from polyQ htt toxicity – LDH release (AID 1610). Particulars: PC12 mutant huntingtin toxicity, final LDH at 4 uM, stronger effect = lower value. A general note: LDH leaks from cells whose membrane has failed.
Assay [6] can be described thus: viability loss in pontine glioma line – cell-based, SU-DIPG-XIII, MIPE5.0, CellTiter-Glo, qHTS, dose response (AID 1347064; cut-off not given, nearly all actives have AC50 up to about 23 µM;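 on AC50: cells exposed to compound for 48 hours before the viability read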). Particulars: CellTiter-Glo ATP luminescence. For orientation: Cellular ATP, detected with luciferase, serves as a proxy for viable cell number.
The subject of assay [7] is Aerobactin synthetase IucA (Klebsiella pneumoniae). Briefly: inhibition of K. pneumoniae IucA enzyme – biochemical, Tocris library, absorbance (AID 1345561; call rule not given here;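 further: 100% = enzyme without compound and 0% = no enzyme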). The following applies: purified IucA enzyme assay, absorbance (OD) read-out; stronger effect = lower value;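 tested at 8 µM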.
The nature of assay [8]: viability loss with induced miR-34 in A549 – imaging, A549 dox-inducible miR-34, nuclei and caspase counts, primary screen (AID 1347080;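 active means compounds whose cell count with miR-34 switched on is under 0.7 times the count with it off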). The following applies: A549 miR-34 inducible, Hoechst nuclei count, 48 h.
The nature of assay [9]: galactose survival enhancers in mitochondrial complex I cybrids – cell-based, galactose medium, ATP luminescence, primary screen (AID 1645843;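 active means z-score of at least 1.8 in each of two replicates, scored against plate mean and spread of sample wells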;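 further: positive z means more ATP and so rescue of galactose-driven cybrid death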). Particulars: complex I mutant cybrid cells, 72 h, stronger effect = higher value.
Assay [10] can be described thus: viability loss in pontine glioma line – cell-based, SU-DIPG-XVII, MIPE5.0, CellTiter-Glo, qHTS, dose response (AID 1347060; cut-off not given, nearly all actives have AC50 up to about 26 µM). The following applies: CellTiter-Glo ATP luminescence.
A short description of assay [11]: viability loss in pontine glioma line – cell-based, JHH-DIPG-1, MIPE4.0, CellTiter-Glo, qHTS, dose response (AID 1347062; cut-off not given, nearly all actives have AC50 up to about 27 µM). Particulars: JHH-DIPG-1 viability, CellTiter-Glo ATP luminescence.
Assay [12] in a line: viability loss in pontine glioma line – cell-based, SU-DIPG-IV, MIPE4.0, CellTiter-Glo, qHTS, dose response (AID 1347063; cut-off not given, nearly all actives have AC50 up to about 30 µM;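 further: compound exposure lasted 48 hours before the viability readout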). Particulars: CellTiter-Glo ATP luminescence.
The nature of assay [13]: viability loss in pontine glioma line – cell-based, SU-DIPG-XXV, MIPE5.0, CellTiter-Glo, qHTS, dose response (AID 1347065; cut-off not given, nearly all actives have AC50 up to about 26 µM;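 further: cells exposed to compound for 48 hours before ATP readout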). The following applies: CellTiter-Glo ATP luminescence.
Assay [14] can be described thus: growth inhibition of DIPG cells – cell-based, MIPE4.0 library, CellTiter-Glo luminescence, qHTS (AID 1347066; cut-off not given, nearly all actives have AC50 up to about 30 µM;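 further: cells exposed to compound for 48 hours before readout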). The following applies: SU-DIPG-VI viability, CellTiter-Glo ATP luminescence.
Assay [15] is described as follows: JHH-DIPG-1 glioma cell viability, MIPE5.0 library, CellTiter-Glo luminescence, qHTS (AID 1347067; cut-off not given, nearly all actives have AC50 up to about 26 µM;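 further: cells exposed to compound for 48 hours before readout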). The following applies: JHH-DIPG-1 glioma viability, CellTiter-Glo ATP luminescence.
Assay [16] in a line: growth inhibition of DIPG cells – cell-based, MIPE5.0 library, qHTS (AID 1347068; cut-off not given, nearly all actives have IC50 up to about 30 µM). The following applies: SU-DIPG-XXV viability. Background: Quantitative high-throughput screening tests each substance at several concentrations.
[17] abbreviates: measured here: epithelial PC-3E GFP cell survival.
[18] abbreviates: measured here: mesenchymal TEM4-18 mCherry cell survival.

Where “and” joins values, the source holds several entries; their conditions need not be identical. Identical values can stand only once. Inconclusive results are not listed. Calls of active or inactive are those of the source.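 How the source made its calls, unless noted: active means luciferase signal above three times the same-plate solvent-only control wells; inactive means the rest.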

Mitogen-activated protein kinase 7 (Homo sapiens), sequence (Q13164 whole entry, looked up, the tested form may be a part): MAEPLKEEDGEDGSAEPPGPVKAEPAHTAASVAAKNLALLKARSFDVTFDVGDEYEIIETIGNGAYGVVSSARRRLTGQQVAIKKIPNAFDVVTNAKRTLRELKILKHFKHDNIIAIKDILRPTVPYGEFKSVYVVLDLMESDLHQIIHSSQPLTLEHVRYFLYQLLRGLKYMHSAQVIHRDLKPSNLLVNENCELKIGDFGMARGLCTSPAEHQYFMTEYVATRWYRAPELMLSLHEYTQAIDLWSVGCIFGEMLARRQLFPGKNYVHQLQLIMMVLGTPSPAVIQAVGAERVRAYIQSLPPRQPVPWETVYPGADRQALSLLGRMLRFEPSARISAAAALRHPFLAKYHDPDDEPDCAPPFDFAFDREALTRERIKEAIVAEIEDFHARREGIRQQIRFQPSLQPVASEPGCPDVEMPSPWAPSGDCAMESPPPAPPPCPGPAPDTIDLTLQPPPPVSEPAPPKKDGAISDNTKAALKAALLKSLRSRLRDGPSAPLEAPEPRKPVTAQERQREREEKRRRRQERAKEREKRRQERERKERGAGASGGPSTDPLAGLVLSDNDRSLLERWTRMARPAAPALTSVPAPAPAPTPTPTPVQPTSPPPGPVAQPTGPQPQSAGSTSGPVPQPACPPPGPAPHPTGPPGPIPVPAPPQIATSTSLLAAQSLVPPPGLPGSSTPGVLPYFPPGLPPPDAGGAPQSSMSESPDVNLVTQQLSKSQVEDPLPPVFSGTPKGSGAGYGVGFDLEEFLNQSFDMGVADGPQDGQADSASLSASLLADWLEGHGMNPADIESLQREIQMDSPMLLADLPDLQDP
6-phosphogluconate dehydrogenase, decarboxylating (Homo sapiens), sequence (P52209 whole entry, looked up): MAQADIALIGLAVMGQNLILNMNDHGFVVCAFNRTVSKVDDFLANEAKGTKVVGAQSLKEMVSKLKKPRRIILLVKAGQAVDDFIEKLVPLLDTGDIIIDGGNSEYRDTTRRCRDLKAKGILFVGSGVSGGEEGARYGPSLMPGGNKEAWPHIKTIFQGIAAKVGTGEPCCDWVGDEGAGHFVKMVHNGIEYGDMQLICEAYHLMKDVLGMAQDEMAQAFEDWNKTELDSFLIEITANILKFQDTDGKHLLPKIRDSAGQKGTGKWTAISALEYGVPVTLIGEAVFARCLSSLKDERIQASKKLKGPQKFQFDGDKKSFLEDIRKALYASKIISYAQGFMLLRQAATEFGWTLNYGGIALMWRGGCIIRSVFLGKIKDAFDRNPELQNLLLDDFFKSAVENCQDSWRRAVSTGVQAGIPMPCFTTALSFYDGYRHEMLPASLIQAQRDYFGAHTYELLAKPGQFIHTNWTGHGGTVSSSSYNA
ATP-dependent translocase ABCB1 (Homo sapiens), sequence (P08183 whole entry, looked up): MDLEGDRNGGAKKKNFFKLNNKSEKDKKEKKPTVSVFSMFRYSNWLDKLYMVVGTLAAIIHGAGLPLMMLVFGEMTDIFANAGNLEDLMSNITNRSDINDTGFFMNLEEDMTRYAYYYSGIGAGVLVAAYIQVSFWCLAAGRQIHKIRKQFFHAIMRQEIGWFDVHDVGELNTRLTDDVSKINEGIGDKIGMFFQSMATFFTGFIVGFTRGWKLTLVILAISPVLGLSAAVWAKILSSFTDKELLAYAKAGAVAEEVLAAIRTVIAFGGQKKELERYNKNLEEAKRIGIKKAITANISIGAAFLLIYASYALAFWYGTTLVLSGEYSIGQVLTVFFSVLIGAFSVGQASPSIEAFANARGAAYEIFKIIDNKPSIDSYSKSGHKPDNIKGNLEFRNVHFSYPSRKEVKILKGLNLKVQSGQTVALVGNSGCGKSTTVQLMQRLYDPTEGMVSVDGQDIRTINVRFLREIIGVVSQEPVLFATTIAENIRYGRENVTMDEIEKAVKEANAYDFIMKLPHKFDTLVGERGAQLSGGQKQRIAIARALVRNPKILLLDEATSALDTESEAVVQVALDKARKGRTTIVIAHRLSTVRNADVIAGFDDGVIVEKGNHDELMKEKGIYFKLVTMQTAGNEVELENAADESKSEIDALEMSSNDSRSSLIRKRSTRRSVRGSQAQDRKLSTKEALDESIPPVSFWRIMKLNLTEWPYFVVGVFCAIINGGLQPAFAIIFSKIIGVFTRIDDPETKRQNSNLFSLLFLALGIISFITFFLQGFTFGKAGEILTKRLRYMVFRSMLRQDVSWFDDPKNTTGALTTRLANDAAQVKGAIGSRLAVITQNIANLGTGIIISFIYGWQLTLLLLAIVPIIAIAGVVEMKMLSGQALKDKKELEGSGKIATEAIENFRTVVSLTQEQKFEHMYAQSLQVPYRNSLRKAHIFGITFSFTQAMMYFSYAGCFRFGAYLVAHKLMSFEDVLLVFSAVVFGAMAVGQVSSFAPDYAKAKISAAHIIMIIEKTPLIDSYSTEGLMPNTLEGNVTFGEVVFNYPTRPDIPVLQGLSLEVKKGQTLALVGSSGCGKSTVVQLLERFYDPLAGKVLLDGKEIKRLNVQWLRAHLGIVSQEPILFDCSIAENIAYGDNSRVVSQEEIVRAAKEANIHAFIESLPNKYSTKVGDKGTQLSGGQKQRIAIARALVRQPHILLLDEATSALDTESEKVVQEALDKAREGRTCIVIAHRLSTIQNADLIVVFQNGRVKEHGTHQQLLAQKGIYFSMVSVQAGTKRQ

Regarding `CC(C)=CCC/C(C)=C/CC/C(C)=C/CO`, the inhibition (usually the drop in the measured response relative to a control, in per cent) in assay [1] was 1.99% (inactive). In addition, the red/green cell ratio (normalised) in [2] is 0.89 (inactive). The normalised cell number in assay [2] (setting [17]) was 1.03; in assay [2] (setting [18]) it was 0.91. In assay [3], the luciferase signal is 88 AU (inactive).
On the same counts, the results for `CC(=O)O[C@H]1C[C@@H](OC(C)=O)C(C)(C)C2CC(=O)[C@]3(C)C(CC[C@@]4(C)[C@H](C(=O)O)OC(=O)C5OC543)[C@]21C` (some centres undefined) are 1.04% (inactive), 1 (inactive), 0.99, 0.99 and 120 AU (inactive).
Taken in the same sequence, the figures for `C=CCSCC=C` were -1.41% (inactive), 1.04 (inactive), 1.02, 1.06 and 20 AU (inactive).
Consider `CCCCCC1C(=O)CCC1CC(=O)O` (centres undefined), for which the inhibition in assay [1] was -5.33% (inactive). Further, the red/green cell ratio (normalised) in [2] was 0.91 (inactive). For the same compound, the normalised cell number in [2] (setting [17]) and in [2] (setting [18]) was 0.07 throughout. Also, the luciferase signal in assay [3] was 56 AU (inactive).
With `COc1cc(O)cc(OC)c1OC`, the inhibition in assay [1] was -0.756% (inactive). Further, the red/green cell ratio (normalised) in assay [2] is 1.04 (inactive). Besides, the normalised cell number was 1.01 in assay [2] (setting [17]) and 1.04 in [2] (setting [18]). Moreover, the luciferase signal in assay [3] is 20 AU (inactive).
Turning to `Oc1cc(O)c2c(c1)O[C@H](c1cc(O)c(O)c(O)c1)[C@H](O)C2`, the inhibition in [1] is -13.7% (inactive). Moreover, in [2], the red/green cell ratio (normalised) was 1.12 (inactive). Also, the normalised cell number in assay [2] (setting [17]) turned out to be 0.76; in assay [2] (setting [18]), 0.85. The luciferase signal in assay [3] is 172 AU (inactive).
Turning to `O=C(Oc1cc(O)cc2c1C[C@@H](OC(=O)c1cc(O)c(O)c(O)c1)[C@@H](c1cc(O)c(O)c(O)c1)O2)c1cc(O)c(O)c(O)c1`, in [1], the inhibition was 10.8% (inactive). In addition, the red/green cell ratio (normalised) in assay [2] is 1.04 (inactive). The normalised cell number in assay [2] (setting [17]) came to 0.96; in assay [2] (setting [18]) it was 0.99. Also, in assay [3], the luciferase signal was 44 AU (inactive).
`Cc1cc(O)cc(O)c1C(=O)O`: in [1], the inhibition is -6.2% (inactive). Besides, the red/green cell ratio (normalised) in [2] is 0.81 (inactive). The normalised cell number in [2] (setting [17]) was determined as 1.09; in assay [2] (setting [18]), 0.88. The luciferase signal in assay [3] is 124 AU (inactive).
For `O=C(O[C@@H]1Cc2c(O)cc(O)cc2O[C@@H]1c1ccc(O)c(O)c1)c1cc(O)c(O)c(O)c1`, the inhibition in assay [1] was 5.78% (inactive). In addition, in assay [2], the red/green cell ratio (normalised) is 0.99 (inactive). The normalised cell number came out at 0.85 in assay [2] (setting [17]) and 0.83 in assay [2] (setting [18]). The luciferase signal in assay [3] was 52 AU (inactive).
On the same counts, the results for `C=CC1=C(C)/C(=C/c2[nH]c(Cc3[nH]c(/C=C4\NC(=O)C(C)=C4C=C)c(C)c3CCC(=O)O)c(CCC(=O)O)c2C)NC1=O` are 2.22% (inactive), 0.85 (inactive), 1.14, 0.97 and 60 AU (inactive).
Consider `COc1ccc2c(c1)OC1(O)COc3cc(OC)c(OC)cc3C1=C2` (centres undefined), for which the inhibition in [1] is -7.74% (inactive). In assay [2], the red/green cell ratio (normalised) is 1.07 (inactive). The normalised cell number in assay [2] (setting [17]) stood at 1.01; in assay [2] (setting [18]) it was 1.09. Also, the luciferase signal in assay [3] is 108 AU (inactive).
Regarding `C=C[C@@](C)(O)CCC1C(=C)C[C@H](O)C2C(C)(C)CCCC12C` (some centres undefined), the inhibition in [1] was 15.2% (inactive). For the same compound, in [2], the red/green cell ratio (normalised) was 0.87 (inactive). In addition, the normalised cell number in [2] (setting [17]) turned out to be 1.07; in assay [2] (setting [18]), 0.93. The luciferase signal in assay [3] was 64 AU (inactive).
With `COc1cc(-c2coc3cc(OC)c(OC)c(OC)c3c2=O)cc(OC)c1OC`, the inhibition in assay [1] is 12.5% (inactive). Besides, the red/green cell ratio (normalised) in [2] was 1.13 (inactive). Moreover, the figures for the normalised cell number in assay [2] (setting [17]) and in [2] (setting [18]) were 0.98 and 1.1, respectively. The luciferase signal in [3] is 100 AU (inactive).
On the same counts, the results for `COc1cc(O)c(C)c(O)c1` are 5.9% (inactive), 0.94 (inactive), 1.19, 1.12 and 48 AU (inactive).
For the compound `CCOc1ccc(C(=O)c2ccc(O)c(O)c2O)cc1`, in [1], the inhibition is -12.8% (inactive). The red/green cell ratio (normalised) in assay [2] is 0.88 (inactive). The normalised cell number in assay [2] (setting [17]) was found to be 0.99; in [2] (setting [18]), 0.87. The luciferase signal in [3] is 104 AU (inactive).
Consider `CC(=O)c1c(O)cc(O)cc1O`, for which the inhibition in assay [1] was -5.07% (inactive). Moreover, the red/green cell ratio (normalised) in assay [2] was 1.24 (inactive). In addition, the normalised cell number came out at 0.74 in assay [2] (setting [17]) and 0.92 in [2] (setting [18]). Moreover, in assay [3], the luciferase signal is 44 AU (inactive).
Consider `CC12CCC3C(CC3(C)C)C(C)(CCC1=O)O2` (centres undefined), for which the inhibition in assay [1] is 11.8% (inactive). Besides, the red/green cell ratio (normalised) in [2] was 1.12 (inactive). In addition, the normalised cell number in assay [2] (setting [17]) was 0.97; in [2] (setting [18]), 1.09. The luciferase signal in assay [3] was 60 AU (inactive).
Consider `CCNC(=O)CC[C@H](N)C(=O)O`, for which the inhibition in [1] was 3.3% (inactive). In [2], the red/green cell ratio (normalised) was 0.97 (inactive). Moreover, the normalised cell number in assay [2] (setting [17]) turned out to be 1.09; in assay [2] (setting [18]), 1.06. Besides, in [3], the luciferase signal is 164 AU (inactive).
In the case of `COc1ccc(C(=O)CC(=O)O)c2c1C=CC(C)(C)O2`, the inhibition in assay [1] was 10.2% (inactive). Besides, the red/green cell ratio (normalised) in assay [2] is 0.95 (inactive). Also, the normalised cell number in [2] (setting [17]) is 0.98; in [2] (setting [18]) it was 0.93. Also, the luciferase signal in [3] was 60 AU (inactive).
Taken in the same sequence, the figures for `COc1ccc2c(c1)OC/C(=C\c1ccc(OC)c(O)c1)C2=O` were -46% (inactive), 0.99 (inactive), 0.74, 0.74 and 88 AU (inactive).
On to `COc1c2ccoc2nc2c(OC)c(OCC(O)C(C)(C)O)ccc12` (centres undefined), for which the fluorescence slope change in assay [4] is 3.7% (inactive).
Consider `CC(CCc1ccc(O)cc1)NCCc1ccc(O)c(O)c1` (centres undefined), for which, in assay [4], the fluorescence slope change was 19.4% (inactive).
Turning to `O=C1C=CC(=C(c2ccc(O)cc2)c2ccc(O)cc2)C=C1`, the normalised LDH release in assay [5] was found to be 0.611.
`CC(=O)c1c(O)c(C)c(O)c2c1OC1=CC(=O)C(C(C)=O)C(=O)C12C` (centres undefined) gave a normalised LDH release in assay [5] of 1.02.
Regarding `C[C@@]12C(=O)OC(=O)[C@]1(C)[C@H]1CC[C@@H]2O1`, in assay [6], the AC50 (in general, the midpoint of the concentration-response curve, whichever way the signal moves) was 2.95 µM (active).
As for `NC(=O)c1cccc(N)c1`, the call in assay [6] was inactive.
Consider `O=C(/C=C/c1ccc(O)c(O)c1)O[C@H](Cc1ccc(O)c(O)c1)C(=O)O`, for which the inhibition in [1] was -3.01% (inactive). In addition, the remaining activity (usually the signal under treatment as a percentage of the control signal) in assay [7] is 105% (inactive). Besides, the fold change is 0.903 (inactive) and 0.98 (inactive) in assay [8] (stronger effect = lower value, cell number ratio, induced over uninduced); 1.31 and 0.699 in assay [8] (measured here: relative caspase fold change +Dox/-Dox). Moreover, the cell count in assay [8] (measured here: total cells with miR-34 induction, stronger effect = lower value) was 5220 and 9720; in [8] (measured here: total cells without miR-34 induction) it was 5780 and 9920. Also, the luciferase signal in [3] was 44 AU (inactive). In addition, the z-score in [9] is 0.02 (inactive).
As to `CC(C)(O)CC[C@@H](O)[C@](C)(O)[C@H]1CC[C@@]2(O)C3=CC(=O)[C@@H]4C[C@@H](O)[C@@H](O)C[C@]4(C)[C@H]3CC[C@]12C`, the inhibition in assay [1] is 8% (inactive). Besides, the compound was called inactive in assay [10], in [11], in assay [12], in assay [6], in assay [13] and in [14]. In addition, the call in [15] and in [16] was inactive. The luciferase signal in assay [3] was 60 AU (inactive).
